For experiment [1], the system named is MDA-MB-231. Put plainly: cell viability relative to vehicle unstimulated control (fraction); higher = more viable cells. As to conditions: pre-treatment time: 18 h then 24 h IFNg/TNF.
Experiment [2] deals with MDA-MB-231. Put plainly: kynurenine production, fold change vs DMSO IFNg/TNF control; higher = more kynurenine produced (less inhibition). As to conditions: pre-treatment time: 18 h then 24 h IFNg/TNF. In a few lines:
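In 96-well plates, MDA-MB-231 cells (7 × 10^4/well) were given 24 h to settle, pre-treated for 18 h with each natural product in 0.1% DMSO, and stimulated for 24 h with IFNγ (1 U/ml) and TNF (6.25 ng/ml) at 37°C. Supernatants were processed with trichloroacetic acid and p-dimethylaminobenzaldehyde and read at 492 nm against 0–100 μM standards. In the first screening round, kynurenine production, as fold change over same-plate cytokine-stimulated vehicle wells, was averaged over duplicate plates.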

The structures appear in SMILES notation. ± gives the standard deviation of the averaged measurements.
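For cell viability relative to vehicle unstimulated control in this document: viability of the cells left after supernatant collection, read with Deep Blue dye added for 4 h, as absorbance at 570 nm minus 600 nm.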

For the molecule `CN1C2CCC1CC(O)C2` (centres undefined) [Tropine] (compound dose: 10 uM), the cell viability in the experiment with MDA-MB-231 [1] was determined as 0.938 ± 0.13. For the same molecule, in the experiment on MDA-MB-231 [2], the kynurenine production amounted to 0.902 ± 0.2.

As to `C=C[C@H]1[C@H](O[C@@H]2O[C@H](CO)[C@@H](O)[C@H](O)[C@H]2O)OC=C2C(=O)OCC[C@H]21` [Sweroside] (compound dose: 10 uM), in the experiment with MDA-MB-231 [1], the cell viability stood at 0.996 ± 0.063. Moreover, the kynurenine production with MDA-MB-231 [2] amounted to 0.832 ± 0.17.

On to `C=C1[C@H](OC(=O)c2ccccc2)C[C@H]2[C@@H](/C=C(\C)C(=O)[C@@]3(OC(C)=O)C[C@H](C)[C@H](OC(=O)c4ccccc4)[C@@H]3[C@H]1OC(C)=O)C2(C)C` [Euphorbia factor L2] (compound dose: 10 uM), for which, in the experiment with MDA-MB-231 [1], the cell viability was 1.07 ± 0.015. Further, in the experiment on MDA-MB-231 [2], the kynurenine production turned out to be 0.384 ± 0.048.

As for `C=C1CC[C@H]2[C@@H](/C=C(\C)C(=O)[C@@]3(O)C[C@H](C)[C@H](O)[C@@H]3[C@@H]1O)C2(C)C` [Lathyrol] (compound dose: 10 uM), in the experiment on MDA-MB-231 [1], the cell viability stood at 1.08 ± 0.11. The kynurenine production in the experiment on MDA-MB-231 [2] came to 0.849 ± 0.095.

`C=C1[C@H](OC(C)=O)[C@@H](OC(=O)c2ccccc2)[C@@H](OC(C)=O)C(C)(C)[C@H]2O[C@](O)([C@@H](C)C2=O)[C@@]2(OC(C)=O)C[C@H](C)[C@H](OC(C)=O)[C@@H]2[C@H]1OC(C)=O` [Kansuinine A] (compound dose: 10 uM): the cell viability in the experiment with MDA-MB-231 [1] was 0.934 ± 0.028. Also, the kynurenine production with MDA-MB-231 [2] was 0.709 ± 0.031.

As to `C[C@@H]1C(=O)O[C@H]2[C@H](O)[C@@]34O[C@@H]5OC(=O)[C@H](O)[C@@]56[C@H](C(C)(C)C)[C@H](O)C(OC3=O)[C@]64[C@@]12O` (some centres undefined) [Ginkgolide C] (compound dose: 10 uM), in the experiment with MDA-MB-231 [1], the cell viability was determined as 0.9704 ± 0.0066. Besides, the kynurenine production in the experiment with MDA-MB-231 [2] came out at 0.947 ± 0.088.

In the case of `O=C1C=C2C=C[C@@H]3C[C@@]2(O1)[C@H]1CCCCN31` [Securinine] (compound dose: 10 uM), in the experiment on MDA-MB-231 [1], the cell viability worked out at 0.89. For the same molecule, in the experiment with MDA-MB-231 [2], the kynurenine production turned out to be 0.213 ± 0.096.

Regarding `COc1cc([C@@H]2c3cc4c(cc3C[C@H]3COC(=O)[C@@H]32)OCO4)cc(OC)c1OC` [4-deoxypodophyllotoxin] (compound dose: 10 uM), the cell viability with MDA-MB-231 [1] came to 0.814 ± 0.042. Also, the kynurenine production with MDA-MB-231 [2] came out at 0.623 ± 0.19.

Take `C[C@@H]1CC[C@@]2(OC1)O[C@H]1C[C@H]3[C@@H]4CC=C5C[C@@H](O[C@@H]6O[C@H](CO)[C@@H](O[C@@H]7O[C@@H](C)[C@H](O[C@@H]8O[C@@H](C)[C@H](O)[C@@H](O)[C@H]8O)[C@@H](O)[C@H]7O)[C@H](O)[C@H]6O[C@@H]6O[C@@H](C)[C@H](O)[C@@H](O)[C@H]6O)CC[C@]5(C)[C@H]4CC[C@]3(C)[C@H]1[C@@H]2C` [Formosanin C] (compound dose: 10 uM): the cell viability with MDA-MB-231 [1] is -0.00547 ± 0.0077. For the same molecule, the kynurenine production in the experiment with MDA-MB-231 [2] was 0.125 ± 0.075.

In the case of `C[C@]1(C(=O)O)CCC[C@]2(C)c3cc(O)ccc3CC[C@@H]12` [Podocarpic acid] (compound dose: 10 uM), the cell viability in the experiment on MDA-MB-231 [1] is 0.946 ± 0.07. Also, the kynurenine production in the experiment with MDA-MB-231 [2] was 0.852 ± 0.12.

On to `CC(=O)OC12COC1CC(O)C1(C)C(=O)C(O)C3=C(C)C(O)CC(O)(C(OC(=O)c4ccccc4)C21)C3(C)C` (centres undefined) [10-Deacetylbaccatin III] (compound dose: 10 uM), for which the cell viability in the experiment with MDA-MB-231 [1] is 0.999 ± 0.017. Moreover, the kynurenine production in the experiment with MDA-MB-231 [2] was 0.849 ± 0.18.

As for `CC(=O)O[C@H]1C[C@H](O[C@H]2[C@@H](O)C[C@H](O[C@H]3[C@@H](O)C[C@H](O[C@H]4CC[C@@]5(C)[C@H](CC[C@@H]6[C@@H]5C[C@@H](O)[C@]5(C)[C@@H](C7=CC(=O)OC7)CC[C@]65O)C4)O[C@@H]3C)O[C@@H]2C)O[C@H](C)[C@H]1O[C@@H]1O[C@H](CO)[C@@H](O)[C@H](O)[C@H]1O` [Lanatoside C] (compound dose: 10 uM), the cell viability in the experiment on MDA-MB-231 [1] was determined as 0.607 ± 0.021. Also, the kynurenine production with MDA-MB-231 [2] turned out to be 0.149 ± 0.015.

Regarding `CC(=O)O[C@@H]1[C@H]2[C@@H](OC(=O)Cc3ccccc3)[C@@H](C)C[C@]2(OC(C)=O)C(=O)/C(C)=C/[C@@H]2[C@H](CC[C@]13CO3)C2(C)C` [Euphorbia Factor L1] (compound dose: 10 uM), the cell viability in the experiment with MDA-MB-231 [1] came to 0.909 ± 0.045. The kynurenine production in the experiment on MDA-MB-231 [2] was 1.11 ± 0.0098.

In the case of `CC(C)=CCC[C@](C)(O)[C@H]1CC[C@]2(C)[C@@H]1[C@H](O)C[C@@H]1[C@@]3(C)CC[C@H](O)C(C)(C)[C@@H]3[C@@H](O[C@@H]3O[C@H](CO)[C@@H](O)[C@H](O)[C@H]3O)C[C@]12C` [Ginsenoside Rh1] (compound dose: 10 uM), the cell viability in the experiment with MDA-MB-231 [1] is 0.999 ± 0.025. Moreover, the kynurenine production in the experiment on MDA-MB-231 [2] is 0.852 ± 0.15.

Consider `COc1cc2c3c(c1OC)-c1ccccc1C[C@H]3N(C)CC2` [Nuciferine] (compound dose: 10 uM), for which the cell viability with MDA-MB-231 [1] came to 1.05 ± 0.051. In addition, the kynurenine production with MDA-MB-231 [2] worked out at 1.1 ± 0.08.

For the molecule `COc1ccc2c(c1O)-c1c(O)c(OC)cc3c1[C@H](C2)N(C)CC3` [Corytuberine] (compound dose: 10 uM), the cell viability in the experiment with MDA-MB-231 [1] stood at 0.829 ± 0.025. For the same molecule, the kynurenine production in the experiment on MDA-MB-231 [2] was 0.889 ± 0.11.

On to `CC(C)(C)[C@]1(O)CC2OC(=O)CC23C(=O)OC2OC(=O)[C@H](O)C231` (some centres undefined) [Bilobalide] (compound dose: 10 uM), for which the cell viability in the experiment on MDA-MB-231 [1] amounted to 1.01 ± 0.015. In addition, the kynurenine production with MDA-MB-231 [2] worked out at 0.774 ± 0.031.

(Values after the supplement of paper PMC13094657.)
